{
  "source": "PubChem BioAssay (Tox21)",
  "note": "“And” between values parts separate entries of the source, which are not always exact repeats. Identical values can stand only once. Records with an inconclusive call do not appear. A call without a number means that no potency is given here. The source made the active and inactive calls. Unless noted, calls come from the whole dose curve; as a rule, active = well fitted cell-killing curve with a large enough effect in the repeat runs; inconclusive = weak or mixed curves, or effect the other way; inactive = flat fitted curve, though single readings scatter.",
  "data": [
    {"test_system": "not listed separately", "assay": "qHTS assay to identify small molecule agonists of the androgen receptor (AR) signaling pathway in the presence of an antagonist - cell viability counter screen (AID 1259379); note: nearly all actives have a fitted effect of over 25% in size; note: potency is the fitted concentration of half-maximal effect", "settings": "MDA-kb2 viability, CellTiter-Fluor, 16 h; series mostly up to 92.4 µM", "in_short": "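A CellTiter-Fluor read-out measured viability of MDA-kb2 reporter cells (MMTV promoter with AR and GR response elements). Treatment: nilutamide 3.0uM final with compounds at 15 concentrations, 16 hr, 37C, 0% CO2.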", "values": [
      {"compound": "COc1ccc(S(=O)(=O)N2C(=O)[C@@](c3ccccc3OC)(N3C[C@H](O)C[C@H]3C(=O)N(C)C)c3cc(Cl)ccc32)c(OC)c1", "Potency": "54.5 µM (active)"},
      {"compound": "O=C(c1ccc(F)cc1)C1CCN(CCn2c(=S)[nH]c3ccccc3c2=O)CC1", "Potency": "inactive"},
      {"compound": "ClCCOCCOCCCl", "Potency": "inactive"},
      {"compound": "O=C(O)c1ccco1", "Potency": "inactive"},
      {"compound": "C=CC(=O)OCCOCCOCCOCCOC(=O)C=C", "Potency": "61.4 µM (active) and 54 µM (active)"},
      {"compound": "Cc1oc2c(NC(=O)c3c(Cl)cccc3Cl)cccc2c1C(C)(C)O", "Potency": "21.7 µM (active)"},
      {"compound": "O=C(O)c1nc(Cl)c(Cl)c(Cl)c1Cl", "Potency": "inactive"},
      {"compound": "CC1=CC[C@H](C(C)C)C=C1", "Potency": "inactive"},
      {"compound": "CN(C)C(=O)NC1(c2ccccc2)CCN(CC[C@@]2(c3ccc(F)c(F)c3)CN(C(=O)c3ccccc3)CCO2)CC1", "Potency": "inactive"},
      {"compound": "CC(=O)[O][Al]", "Potency": "inactive"},
      {"compound": "CC1=CC=C(C(C)C)CC1", "Potency": "inactive"},
      {"compound": "CCCCC/C=C\\C/C=C\\CCCCCCCC(=O)NC(C)c1ccccc1", "note": "(centres undefined)", "Potency": "inactive"},
      {"compound": "CCOC(=O)NCCOc1ccc(Oc2ccccc2)cc1", "Potency": "61.1 µM (active)"},
      {"compound": "C[C@H]1C[C@H]2[C@@H]3CCC4=CC(=O)C=C[C@]4(C)[C@@]3(Cl)[C@@H](O)C[C@]2(C)[C@@]1(O)C(=O)CO", "Potency": "inactive"},
      {"compound": "CC(=O)[O][Al][O]C(C)=O", "Potency": "inactive"},
      {"compound": "O=C(Nc1ccc(S(=O)(=O)N2CCOCC2)cc1)c1cc(Cl)ccc1NS(=O)(=O)c1ccc(Cl)s1", "Potency": "inactive"},
      {"compound": "CCN(CC)CCOC(=O)C(Cc1cccc2ccccc12)CC1CCCO1", "note": "(centres undefined)", "Potency": "inactive"},
      {"compound": "CCCCCCc1ccc(-c2ccc(C#N)cc2)cc1", "Potency": "inactive"},
      {"compound": "CN(C)CCN(Cc1ccc(Cl)cc1)c1ccccn1", "Potency": "inactive"},
      {"compound": "Cc1ccc(C(C)OC(=O)C2(C)CCC(C(=O)O)C2(C)C)cc1", "note": "(centres undefined)", "Potency": "inactive"},
      {"compound": "CCOc1ccc(N=Nc2ccc(/C=C/c3ccc(N=Nc4ccc(OCC)cc4)cc3S(=O)(=O)O)c(S(=O)(=O)O)c2)cc1", "Potency": "21.4 µM (active)"},
      {"compound": "CC1CCC(=O)C1=O", "note": "(centres undefined)", "Potency": "inactive"},
      {"compound": "CCOC(=O)C(F)(F)F", "Potency": "inactive"},
      {"compound": "O=C(OCCCCCCOC(=O)c1ccccc1)c1ccccc1", "Potency": "inactive"}
    ]},
    {"test_system": "not listed separately", "assay": "qHTS assay to identify small molecule agonists of the estrogen receptor beta (ER-beta) signaling pathway - cell viability counter screen (AID 1259380); note: nearly all actives have a fitted effect of over 30% in size; note: potency is the fitted concentration of half-maximal effect", "settings": "ER-beta-bla HEK293T viability, CellTiter-Glo luminescence, 16 h; series mostly up to 92.4 µM", "in_short": "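Cells used were ER-beta-UAS-bla HEK293T in medium with 2% charcoal-stripped FBS. They were treated for 16 hr at 37C. Viability came from CellTiter-Glo luminescence.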", "values": [
      {"compound": "CCc1cc(C2=C(C(=O)O)N(c3ccccc3C(F)(F)F)S(=O)(=O)c3ccccc32)cc2c1OCO2", "Potency": "15.2 µM (active)"},
      {"compound": "O=C(O)C1(C(=O)Nc2ccc(Cl)cc2Cl)CC1", "Potency": "15.4 µM (active)"},
      {"compound": "C#Cc1cccc(Nc2ncnc3cc(OCCOC)c(OCCOC)cc23)c1", "Potency": "2.66 µM (active)"},
      {"compound": "ClCCOCCOCCCl", "Potency": "inactive"},
      {"compound": "O=C(O)c1ccco1", "Potency": "inactive"},
      {"compound": "CCCCCCOC(=O)NC(=N)c1ccc(NCc2nc3cc(C(=O)N(CCC(=O)OCC)c4ccccn4)ccc3n2C)cc1", "Potency": "11.9 µM (active)"},
      {"compound": "Cc1oc2c(NC(=O)c3c(Cl)cccc3Cl)cccc2c1C(C)(C)O", "Potency": "30.6 µM (active)"},
      {"compound": "CCOc1ccc(N)c([N+](=O)[O-])c1", "Potency": "inactive"},
      {"compound": "CN(C)C(=O)NC1(c2ccccc2)CCN(CC[C@@]2(c3ccc(F)c(F)c3)CN(C(=O)c3ccccc3)CCO2)CC1", "Potency": "71.4 µM (active)"},
      {"compound": "CC(=O)[O][Al]", "Potency": "inactive"},
      {"compound": "CC1=CC=C(C(C)C)CC1", "Potency": "inactive"},
      {"compound": "C=C1C(=C/C=C2\\CCC[C@]3(C)[C@@H]([C@H](C)/C=C/[C@@H](O)C4CC4)CC[C@@H]23)C[C@@H](O)C[C@@H]1O", "Potency": "26.6 µM (active)"},
      {"compound": "Cc1cccc(C)c1OCC(=O)N[C@@H](Cc1ccccc1)[C@@H](O)C[C@H](Cc1ccccc1)NC(=O)[C@H](C(C)C)N1CCCNC1=O", "Potency": "23.7 µM (active)"},
      {"compound": "CN(C)CCN(Cc1ccc(Cl)cc1)c1ccccn1", "Potency": "33.5 µM (active)"},
      {"compound": "Cc1ccc(C(C)OC(=O)C2(C)CCC(C(=O)O)C2(C)C)cc1", "note": "(centres undefined)", "Potency": "inactive"},
      {"compound": "CCOc1ccc(N=Nc2ccc(/C=C/c3ccc(N=Nc4ccc(OCC)cc4)cc3S(=O)(=O)O)c(S(=O)(=O)O)c2)cc1", "Potency": "inactive"},
      {"compound": "CC1CCC(=O)C1=O", "note": "(centres undefined)", "Potency": "inactive"},
      {"compound": "CCOC(=O)C(F)(F)F", "Potency": "inactive"},
      {"compound": "CC[N+]1(CC)CCC(=C(c2ccccc2)c2ccccc2)C1C", "note": "(centres undefined)", "Potency": "inactive"},
      {"compound": "CNCCCN1c2ccccc2CCc2ccccc21", "Potency": "23.7 µM (active)"},
      {"compound": "CN(C)CCCN1c2ccccc2Sc2ccccc21", "Potency": "21.1 µM (active)"},
      {"compound": "O=C(OCCCCCCOC(=O)c1ccccc1)c1ccccc1", "Potency": "inactive"},
      {"compound": "CCN(CC)CCNc1ccc(CNC=O)c2sc3ccc(OC)cc3c(=O)c12", "Potency": "8.63 µM (active)"},
      {"compound": "CC(C)C[C@H]1C(=O)N2CCC[C@H]2[C@]2(O)O[C@](NC(=O)[C@@H]3C=C4c5cccc6[nH]c(Br)c(c56)C[C@H]4N(C)C3)(C(C)C)C(=O)N12", "Potency": "inactive"}
    ]},
    {"biological_target": "Androgen receptor (Homo sapiens) (UniProt P10275)", "sequence (P10275 whole entry, looked up)": "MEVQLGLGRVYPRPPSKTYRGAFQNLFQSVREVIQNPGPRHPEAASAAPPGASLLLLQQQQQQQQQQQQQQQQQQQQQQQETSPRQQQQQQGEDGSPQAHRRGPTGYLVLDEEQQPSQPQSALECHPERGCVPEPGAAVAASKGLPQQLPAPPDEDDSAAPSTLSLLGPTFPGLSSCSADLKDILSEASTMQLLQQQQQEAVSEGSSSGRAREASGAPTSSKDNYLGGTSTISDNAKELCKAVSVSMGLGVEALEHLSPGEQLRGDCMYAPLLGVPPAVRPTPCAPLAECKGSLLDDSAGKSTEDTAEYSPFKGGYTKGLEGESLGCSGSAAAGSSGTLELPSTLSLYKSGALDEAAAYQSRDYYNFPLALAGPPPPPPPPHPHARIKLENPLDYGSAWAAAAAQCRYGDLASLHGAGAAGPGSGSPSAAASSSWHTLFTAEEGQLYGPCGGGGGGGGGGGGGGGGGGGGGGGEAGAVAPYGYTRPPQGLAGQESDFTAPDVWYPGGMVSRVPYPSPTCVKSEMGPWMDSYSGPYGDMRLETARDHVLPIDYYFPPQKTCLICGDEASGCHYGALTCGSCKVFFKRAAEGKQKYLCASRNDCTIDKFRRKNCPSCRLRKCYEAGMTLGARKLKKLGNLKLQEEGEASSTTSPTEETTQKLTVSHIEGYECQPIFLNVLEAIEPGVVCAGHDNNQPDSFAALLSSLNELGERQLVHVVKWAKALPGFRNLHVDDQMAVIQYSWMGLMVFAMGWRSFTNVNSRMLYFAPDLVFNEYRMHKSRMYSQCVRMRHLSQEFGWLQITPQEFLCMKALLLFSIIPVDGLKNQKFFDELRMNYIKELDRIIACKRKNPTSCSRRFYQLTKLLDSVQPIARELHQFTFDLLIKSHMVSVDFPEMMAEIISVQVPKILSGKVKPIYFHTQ", "assay": "qHTS assay to identify small molecule agonists of the androgen receptor (AR) signaling pathway in the presence of an antagonist (AID 1259381; calls by dose curve; note: nearly all actives have a fitted effect of over 15% in size)", "settings": "MDA-kb2 MMTV-luciferase, AR agonist + nilutamide, 16 h; series mostly up to 42.5 µM", "in_short": "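Using human MDA-kb2 cells with an MMTV promoter–luciferase construct (AR and GR response elements), agonist activity is scored under 3.0uM nilutamide (final) co-treatment; 16hr incubation, 37C, luminescence readout via ONE-Glo.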", "values": [
      {"compound": "COc1ccc(S(=O)(=O)N2C(=O)[C@@](c3ccccc3OC)(N3C[C@H](O)C[C@H]3C(=O)N(C)C)c3cc(Cl)ccc32)c(OC)c1", "Potency": "inactive"},
      {"compound": "O=C(c1ccc(F)cc1)C1CCN(CCn2c(=S)[nH]c3ccccc3c2=O)CC1", "Potency": "inactive"},
      {"compound": "O=C(O)C1(C(=O)Nc2ccc(Cl)cc2Cl)CC1", "Potency": "inactive"},
      {"compound": "C=C1C(=C/C=C2\\CCC[C@]3(C)[C@@H]([C@H](C)/C=C/[C@@H](O)C4CC4)CC[C@@H]23)C[C@@H](O)C[C@@H]1O", "Potency": "inactive"},
      {"compound": "Cc1cccc(C)c1OCC(=O)N[C@@H](Cc1ccccc1)[C@@H](O)C[C@H](Cc1ccccc1)NC(=O)[C@H](C(C)C)N1CCCNC1=O", "Potency": "inactive"},
      {"compound": "CNCCCN1c2ccccc2CCc2ccccc21", "Potency": "inactive"}
    ]}
  ]
}
